{"source": "PubChem BioAssay AID624255", "about": "(Broad Institute, 2012)", "note": "The campaign covered roughly 77,000 compounds. About 4,600 (6%) were called active. Not shown: some 1% with an inconclusive outcome. The entries come from a sample that favours actives as a whole. Unmarked numbers belong to inactive results.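 How the source made its calls: active means mean inhibition above about 93%, with at least 55% of replicates each passing it (limit read from the data, passing the limit was not always enough); inconclusive means only one of those two conditions holds; inactive means neither condition holds.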"}
{"assay": "T. cruzi intracellular proliferation inhibitors, primary screen, cell-based, beta-gal Tulahuen parasites, NIH3T3 host, luminescence (AID 624255)", "details": "T. cruzi beta-gal in NIH3T3, GalScreen luminescence, 90 h; at 8.34 µM; stronger effect = higher value"}
{"smiles": "C[C@H]1CN([C@@H](C)CO)S(=O)(=O)c2ccc(C#CCN(C)C)cc2O[C@H]1CN(C)C(=O)CN(C)C", "inhibition": "-25.5%"}
{"smiles": "COc1cccc(S(=O)(=O)N[C@H]2CC[C@@H](CC(=O)NCc3ccc(F)cc3)O[C@@H]2CO)c1", "inhibition": "47.6%"}
{"smiles": "C[C@@H]1CCCCO[C@@H](CN(C)C(=O)Cc2ccccc2)[C@@H](C)CN([C@@H](C)CO)C(=O)c2cc(NC(=O)c3ccccc3)ccc2O1", "inhibition": "60.5%"}
{"smiles": "CCNC(=O)C[C@@H]1CC[C@H]2[C@@H](COc3ccc(NC(=O)c4ccccc4Cl)cc3C(=O)N2C)O1", "inhibition": "1.97%"}
{"smiles": "COc1ccccc1C#Cc1ccc([C@@H]2[C@H](CO)N3CCCCN(C(=O)C4CC4)C[C@@H]23)cc1", "inhibition": "110% (active)"}
{"smiles": "CC(C)CC#Cc1ccc2c(c1)O[C@@H](CN(C)C(=O)c1ccccn1)[C@@H](C)CN([C@H](C)CO)S2(=O)=O", "inhibition": "74.4%"}
{"smiles": "COc1ccc(S(=O)(=O)Nc2ccc3c(c2)C(=O)N([C@@H](C)CO)C[C@H](C)[C@H](CN(C)Cc2ccc(C(=O)O)cc2)O3)cc1", "inhibition": "-6.07%"}
{"smiles": "CCC(=O)N(C)C[C@H]1Oc2ncc(-c3ccc(C#N)cc3)cc2C(=O)N([C@@H](C)CO)C[C@H]1C", "inhibition": "51.9%"}
{"smiles": "COc1ccc(S(=O)(=O)N[C@H]2C=C[C@@H](CC(=O)O)O[C@@H]2CO)cc1", "inhibition": "8.59%"}
{"smiles": "CN1C(=O)c2cc(NS(=O)(=O)c3ccc(F)cc3)ccc2OC[C@@H]2O[C@@H](CC(=O)O)CC[C@H]21", "inhibition": "20.4%"}
{"smiles": "COc1ccc(S(=O)(=O)N(C)C[C@H]2Oc3ccc(NC(=O)Nc4ccccc4)cc3CC(=O)N([C@H](C)CO)C[C@@H]2C)cc1", "inhibition": "-16.8%"}
{"smiles": "CCNC(=O)Nc1ccc2c(c1)C(=O)N(C)[C@H]1CC[C@@H](CC(=O)N[C@H](C)c3ccccc3)O[C@@H]1CO2", "inhibition": "13.7%"}
{"smiles": "CO[C@@H]1CN(C)C(=O)c2ccc(NC(=O)Nc3ccccc3)cc2OC[C@@H](C)N(C(=O)CN(C)C)C[C@H]1C", "inhibition": "-44.4%"}
{"smiles": "O=C(c1ccncc1)N1CCCCN2[C@H](CO)[C@H](c3ccc(-c4ccccc4)cc3)[C@H]2C1", "inhibition": "103% (active)"}
{"smiles": "CN(C)CC#Cc1ccc([C@H]2[C@H](CO)N3CCCCN(CC4CC4)C[C@@H]23)cc1", "inhibition": "-75.2%"}
{"smiles": "COc1ccc(S(=O)(=O)Nc2ccc3c(c2)C(=O)N([C@H](C)CO)C[C@@H](C)[C@H](CN(C)Cc2ccccc2)O3)cc1", "inhibition": "13.7%"}
{"smiles": "C[C@@H]1CN([C@@H](C)CO)C(=O)c2cc(-c3ccc(C#N)cc3)cnc2O[C@H]1CN(C)C(=O)CN(C)C", "inhibition": "30.7%"}
{"smiles": "C[C@@H]1CN([C@@H](C)CO)S(=O)(=O)c2ccc(C#CC3CCCC3)cc2O[C@H]1CN(C)S(C)(=O)=O", "inhibition": "-41.8%"}
{"smiles": "C[C@@H](NC(=O)C[C@@H]1CC[C@@H]2[C@H](COC[C@@H](O)CN2C(=O)Nc2cccc(F)c2)O1)c1ccccc1", "inhibition": "21.9%"}
{"smiles": "C[C@@H]1CN([C@@H](C)CO)S(=O)(=O)c2ccc(-c3ccncc3)cc2O[C@@H]1CN(C)C(=O)C1CCC1", "inhibition": "76.2%"}
{"smiles": "C[C@@H]1CN([C@@H](C)CO)C(=O)c2ccccc2-c2ccccc2CO[C@H]1CN(C)C(=O)Nc1ccccc1", "inhibition": "24.6%"}
{"smiles": "CC(C)NC(=O)N1CCCCN2[C@H](CO)[C@H](c3ccc(C#C[C@H](C)O)cc3)[C@H]2C1", "inhibition": "90.4%"}
{"smiles": "CC=Cc1ccc2n(c1=O)C[C@H]1[C@H](CO)[C@@H](C(=O)NCc3ccncc3)N(Cc3cncnc3)[C@@H]21", "note": "(mixture of isomers)", "inhibition": "37.5%"}
{"smiles": "CN(C)C(=O)c1cccc(-c2ccc3c(c2)[C@H]2[C@H](CCN2C(=O)Cc2ccccc2)[C@H](CO)N3)c1", "inhibition": "80.1%"}
{"smiles": "CO[C@@H]1CN(C)C(=O)c2cc(NC(=O)c3ccccc3)ccc2OC[C@H](C)N(C(=O)CN(C)C)C[C@H]1C", "inhibition": "-60.5%"}
{"smiles": "C[C@@H]1CN([C@H](C)CO)C(=O)Cc2cc(NC(=O)CCN3CCOCC3)ccc2O[C@H]1CN(C)CC1CC1", "inhibition": "37.8%"}
{"smiles": "CC(C)NC(=O)N(C)C[C@H]1OCCCC[C@H](C)Oc2ccc(NC(=O)Nc3ccc(C(F)(F)F)cc3)cc2C(=O)N([C@H](C)CO)C[C@@H]1C", "inhibition": "36.4%"}
{"smiles": "CN(C)C(=O)c1ccc(-c2ccc([C@@H]3[C@H](CO)N4CCCCN(S(C)(=O)=O)C[C@@H]34)cc2)cc1", "inhibition": "103% (active)"}
{"smiles": "C[C@H](CO)N1C[C@H](C)[C@@H](CN(C)C(=O)Nc2cc(F)ccc2F)Oc2cc(C#CC3CC3)ccc2S1(=O)=O", "inhibition": "114% (active)"}
{"smiles": "Cc1ccc(-c2cnc3c(c2)C(=O)N([C@H](C)CO)C[C@@H](C)[C@H](CN(C)Cc2ccccc2C(=O)O)O3)cc1", "inhibition": "-6.32%"}
{"smiles": "Cc1noc(C)c1NC(=O)Nc1ccc2c(c1)C(=O)N([C@H](C)CO)C[C@@H](C)[C@@H](CN(C)S(=O)(=O)c1ccc(Cl)cc1)OCCCC[C@H](C)O2", "inhibition": "55.2%"}
{"smiles": "O=C(NC[C@@H]1[C@H](c2ccccc2)[C@H](CO)N1CC1CCCC1)c1cccnc1", "inhibition": "15.8%"}
{"smiles": "CO[C@@H]1CC[C@@H]2CCOc3ccc(C#N)cc3C(=O)N(C)C[C@@H](OC)[C@@H](C)C(=O)N(C)C[C@H]1O2", "inhibition": "26.1%"}
{"smiles": "C[C@@H]1CN([C@H](C)CO)S(=O)(=O)c2ccc(C#CCC3CCCC3)cc2O[C@H]1CN(C)C(=O)CC1CC1", "inhibition": "119% (active)"}
{"smiles": "CO[C@@H]1CN(C)C(=O)c2cc(NC(=O)c3cccc(F)c3)ccc2OC[C@H](C)N(C)C[C@@H]1C", "inhibition": "13.5%"}
{"smiles": "CC(=O)N1[C@H](C(=O)N(C)C)[C@@H](CO)[C@@H]2Cn3c(ccc(-c4ccccc4)c3=O)[C@@H]21", "inhibition": "16.7%"}
{"smiles": "O=S(=O)(Cc1ccccc1)N1CCCCN2[C@@H](CO)[C@H](c3ccc(-c4ccccc4)cc3)[C@@H]2C1", "inhibition": "110% (active)"}
{"smiles": "CCC(=O)Nc1ccc2c(c1)C(=O)N(C)[C@@H]1CC[C@@H](CC(=O)N[C@@H](C)c3ccccc3)O[C@@H]1CO2", "inhibition": "29.7%"}
{"smiles": "CCCNC(=O)C[C@@H]1C[C@H]2c3cc(NC(=O)Nc4ccccc4F)ccc3O[C@H]2[C@H](CO)O1", "inhibition": "10.8%"}
{"smiles": "CN1c2ccc(C3=CCCCC3)cc2[C@H]2[C@H](CCN2S(=O)(=O)c2ccccc2)[C@@H]1CO", "inhibition": "86.7%"}
{"smiles": "COc1ccc(CN(C)C[C@@H]2OCCCC[C@H](C)Oc3ccc(NS(=O)(=O)c4cccs4)cc3C(=O)N([C@H](C)CO)C[C@@H]2C)cc1", "inhibition": "44.9%"}
{"smiles": "OC[C@@H]1[C@@H](c2ccc(C#CC3(O)CCCC3)cc2)[C@@H]2CN(Cc3cncnc3)CCCCN12", "inhibition": "18.1%"}
{"smiles": "CN1C(=O)c2cc(NC(=O)Cc3cccs3)ccc2OC[C@@H]2O[C@@H](CC(=O)N[C@@H]3CCN(Cc4ccccc4)C3)CC[C@H]21", "inhibition": "50.2%"}
{"smiles": "CCCN(C)C[C@@H]1Oc2cc(C#CCc3ccccc3)ccc2S(=O)(=O)N([C@H](C)CO)C[C@@H]1C", "inhibition": "80.1%"}
{"smiles": "N#Cc1cccc(-c2ccc3c(c2)[C@H]2[C@H](CCN2S(=O)(=O)c2ccc(F)cc2)[C@@H](CO)N3)c1", "inhibition": "19.2%"}
{"smiles": "C[C@H]1CN([C@@H](C)CO)C(=O)c2cc(-c3ccccc3)cnc2O[C@H]1CN(C)C(=O)C1CCOCC1", "inhibition": "60.3%"}
{"smiles": "Cc1ccc(S(=O)(=O)N(C)C[C@@H]2OCc3ccccc3-c3c(n(C)c4ccccc34)C(=O)N([C@@H](C)CO)C[C@@H]2C)cc1", "inhibition": "60.7%"}
{"smiles": "CN(C)C(=O)c1ccc(-c2ccc([C@H]3[C@H](CO)N4CCCCN(S(C)(=O)=O)C[C@@H]34)cc2)cc1", "inhibition": "83.3%"}
{"smiles": "C/C=C/c1ccc([C@H]2[C@@H](CNC(C)C)N(c3nc(CC)cs3)[C@H]2CO)cc1", "inhibition": "100% (active)"}
{"smiles": "COc1ccccc1C(=O)Nc1ccc2c(c1)C(=O)N(C)C[C@@H](OC)[C@@H](C)CN(CC1CC1)[C@@H](C)CO2", "inhibition": "21.2%"}
{"smiles": "C[C@@H]1CN([C@@H](C)CO)S(=O)(=O)c2ccc(C#Cc3ccc(F)cc3)cc2O[C@H]1CN(C)S(C)(=O)=O", "inhibition": "113% (active)"}
{"smiles": "CO[C@@H]1CN(C)C(=O)c2ccc(NS(=O)(=O)c3cn(C)cn3)cc2OC[C@H](C)N(CCC(F)(F)F)C[C@@H]1C", "inhibition": "40.1%"}
{"smiles": "COCC(=O)Nc1ccc2c(c1)[C@@H]1C[C@@H](CC(=O)N3CCN(C)CC3)O[C@H](CO)[C@@H]1O2", "inhibition": "-9.47%"}
{"smiles": "C[C@@H]1CN([C@H](C)CO)C(=O)c2cc(NC(=O)Nc3cccc4ccccc34)ccc2O[C@@H](C)CCCCO[C@H]1CN(C)S(=O)(=O)c1cccs1", "inhibition": "23.5%"}
{"smiles": "CCC(=O)N1CCCCN2[C@H](C1)[C@@H](c1ccc(C#CCOC)cc1)[C@@H]2CO", "inhibition": "14%"}
{"smiles": "COc1ccc(C#Cc2cnc3c(c2)C(=O)N([C@H](C)CO)C[C@H](C)[C@@H](CN(C)C)O3)cc1", "inhibition": "29.3%"}
{"smiles": "CO[C@H]1CN(C)C(=O)c2cc(NC(=O)C3CC3)ccc2OC[C@@H](C)N(CCc2ccccc2)C[C@H]1C", "inhibition": "11.1%"}
{"smiles": "O=S(=O)(Cc1ccccc1)N1CCCCN2[C@@H](CO)[C@@H](c3ccc(-c4ccc(F)cc4)cc3)[C@@H]2C1", "inhibition": "98.2% (active)"}
{"smiles": "CC(C)NC(=O)N1[C@H](C#N)[C@@H](c2ccc(-c3ccc(F)cc3)cc2)[C@H]1CO", "inhibition": "34.6%"}
{"smiles": "CO[C@@H]1CN(C)C(=O)c2ccc(NC(=O)c3ccc(F)cc3)cc2OC[C@H](C)N(C(=O)c2ccc(F)cc2)C[C@@H]1C", "inhibition": "33.4%"}
{"smiles": "C[C@H](CO)N1C[C@H](C)[C@H](CN(C)C(=O)C2CCCCC2)Oc2ncc(C#Cc3cccc(F)c3)cc2C1=O", "inhibition": "120% (active)"}
{"smiles": "COc1ccc(-c2ccc([C@H]3[C@H]4CN(C(=O)c5ccc6c(c5)OCO6)CCCCN4[C@H]3CO)cc2)cc1", "inhibition": "117% (active)"}
